Values joined by “and” are separate entries in the source; they are usually repeats but may differ in a detail not shown here. Identical values can stand only once. Out of some 5,500 compounds screened, about 2,000 (36%) were called active. About 18% were inconclusive and are not listed. Cut-off read from the data, not from the text of the source: active = normalized growth mostly below about 0.91 (no sharp cut-off); inconclusive = no clear call, values can overlap the other calls; inactive = mostly above about 0.92. Some of the results follow.
Test: chemical genetic growth profiling, strain panel (AID 1159580);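 note: tested at 20 µM; growth read once vehicle control cultures reached saturation at 30 °C; 1 = growth at the plate median or of vehicle wells; lower values mean less growth of the strain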
Conditions: S. cerevisiae deletion strains, growth OD

Measured: normalized growth

CC(N)CCCC(C)(C)O (centres undefined)
inactive: locus YAL013W, strain DEP1, active compounds read low 0.998 | locus YAL021C, strain ccr4, active compounds read low 0.973 | locus YAL026C, strain drs2, active compounds read low 0.993 | locus YAL030W, strain snc1, active compounds read low 0.989 | locus YBL061C, strain skt5, active compounds read low 0.98 | locus YBR009C, strain hhf1, active compounds read low 1.01 | locus YBR021W, strain FUR4, active compounds read low 1.02 | locus YBR023C, strain chs3, active compounds read low 0.98 | locus YBR171W, strain sec66, active compounds read low 0.964 | locus YBR229C, strain ROT2, active compounds read low 1.01 | locus YBR231C, strain swc5, active compounds read low 0.976 | locus YBR279W, strain paf1, active compounds read low 0.984 | locus YCL011C, strain gbp2, active compounds read low 0.969 | locus YCL016C, strain dcc1, active compounds read low 0.989 | locus YCL029C, strain bik1, active compounds read low 1 | locus YCL061C, strain MRC1, active compounds read low 0.971 | locus YCL069W, strain vba3, active compounds read low 0.979 | locus YCR088W, strain abp1, active compounds read low 0.973 | locus YDL005C, strain med2, active compounds read low 0.983 | locus YDL035C, strain GPR1, active compounds read low 1.02 | locus YDL040C, strain nat1, active compounds read low 0.984 | locus YDL074C, strain BRE1, active compounds read low 0.979 | locus YDL101C, strain DUN1, active compounds read low 0.994 | locus YDL134C, strain PPH21, active compounds read low 1.02 | locus YDL185W, strain tfp1, active compounds read low 1.01 | locus YDL192W, strain arf1, active compounds read low 1.01 | locus YDR001C, strain nth1, active compounds read low 0.973 | locus YDR069C, strain doa4, active compounds read low 0.981 | locus YDR101C, strain arx1, active compounds read low 0.976 | locus YDR137W, strain rgp1, active compounds read low 1.01 | locus YDR159W, strain sac3, active compounds read low 0.975 | locus YDR162C, strain NBP2, active compounds read low 1.01 | locus YDR195W, strain ref2 0.904 | locus YDR297W, strain sur2, active compounds read low 0.975 | locus YDR318W, strain mcm21, active compounds read low 1.01 | locus YDR334W, strain swr1, active compounds read low 0.93 | locus YDR335W, strain msn5, active compounds read low 0.985 | locus YDR388W, active compounds read low 1.01 | locus YDR392W, strain spt3, active compounds read low 0.905 | locus YDR502C, strain sam2, active compounds read low 0.996 | locus YEL003W, strain gim4, active compounds read low 0.97 | locus YEL037C, strain rad23, active compounds read low 0.977 | locus YEL061C, strain CIN8 (second series), active compounds read low 0.977 | locus YEL061C, strain CIN8, active compounds read low 0.994 | locus YER015W, strain faa2, active compounds read low 0.982 | locus YER016W, strain bim1, active compounds read low 0.98 | locus YER110C, active compounds read low 1.02 | locus YER111C, strain swi4, active compounds read low 0.987 | locus YER155C, strain BEM2 (second series), active compounds read low 0.972 | locus YER155C, strain BEM2, active compounds read low 1 | locus YER167W, strain BCK2, active compounds read low 1.01 | locus YFR010W, strain ubp6, active compounds read low 0.978 | locus YGL078C, strain dbp3, active compounds read low 1.01 | locus YGL086W, strain mad1, active compounds read low 0.998 | locus YGL167C, strain pmr1, active compounds read low 0.979 | locus YGL173C, strain kem1, active compounds read low 0.983 | locus YGL227W, strain vid30, active compounds read low 0.981 | locus YGL240W, strain doc1, active compounds read low 0.979 | locus YGL248W, strain PDE1, active compounds read low 1 | locus YGL253W, strain hxk2, active compounds read low 0.977 | locus YGR135W, strain pre9, active compounds read low 1.04 | locus YGR229C, strain SMI1, active compounds read low 0.99 | locus YGR252W, strain gcn5, active compounds read low 1.01 | locus YHR013C, strain ard1, active compounds read low 0.959 | locus YHR027C, strain rpn1, active compounds read low 0.969 | locus YHR030C, strain SLT2, active compounds read low 1.01 and 1.08 | locus YHR079C, strain IRE1 (second series), active compounds read low 1.01 | locus YHR079C, strain IRE1, active compounds read low 1.08 | locus YHR094C, strain hxt1, active compounds read low 1 | locus YHR129C, strain ARP1, active compounds read low 1.01 | locus YHR142W, strain chs7, active compounds read low 0.954 | locus YHR200W, strain rpn10, active compounds read low 1.01 | locus YIL066C, strain RNR3, active compounds read low 0.998 | locus YIL073C, strain SPO22, active compounds read low 1.05 | locus YIL125W, strain kgd1, active compounds read low 1 | locus YIR030C, strain dcg1, active compounds read low 1.01 | locus YJL092W, strain hpr5, active compounds read low 0.966 | locus YJL095W, strain BCK1 (second series), active compounds read low 0.977 | locus YJL095W, strain BCK1, active compounds read low 0.972 and 1.1 | locus YJL115W, strain asf1, active compounds read low 0.939 | locus YJL129C, strain trk1, active compounds read low 0.975 | locus YJL134W, strain LCB3, active compounds read low 1.01 | locus YJL154C, strain vps35, active compounds read low 0.978 | locus YJL164C, strain tpk1, active compounds read low 1.01 | locus YJL166W, strain qcr8, active compounds read low 0.987 | locus YJL168C, strain set2, active compounds read low 0.997 | locus YJL187C, strain SWE1 (second series), active compounds read low 0.974 | locus YJL187C, strain SWE1, active compounds read low 0.994 | locus YJR043C, strain POL32, active compounds read low 0.989
